Test results reported in PubChem BioAssay (NCATS).
Inconclusive results are not listed. The source made the active and inactive calls. Calls come from the whole dose curve; as a rule, active = well fitted cell-killing curve with a large enough effect; inconclusive = small, poorly fitted or top-dose-only effect, or effect the other way; inactive = no such curve, though single readings can be large or run the other way.

assay: Quantitative High-Throughput drug screen in 47 multiple myeloma cell lines against the NCATS MIPE library collection: KHM11_PLB cell viability assay (AID 1918962); details: KHM11 myeloma cell viability, CellTiter-Glo ATP luminescence, 48 h; series mostly up to 45.8 µM; note: nearly all actives have a fitted effect of over 35% in size
Excerpt: PI: Beverly A. Mock Ph.D.
Laboratory of Cancer Biology and Genetics,
Center for Cancer Research, National Cancer Institute,
National Institute of Health, Bethesda, Maryland
Drug resistance and disease progression are common in multiple myeloma (MM) patients, underscoring the need for new therapeutic combinations. […] We hypothesized that effective combinations would reduce MYC expression and enhance p16 activity. […] These preclinical data identify potentially useful drug combinations for evaluation in drug-resistant MM and reveal potential mechanisms of combined drug sensitivity.
Described herein is the primary MIPE qHTS used to cherrypick compounds. Validated compounds were then further tested for potential synergistic activiy.
[1] Peat TJ, Gaikwad SM, Dubois W, Gyabaah-Kessie N, Zhang S, Gorjifard S, Phyo Z, Andres M, Hughitt VK, Simpson RM, Miller MA, Girvin AT, Taylor A, Williams D, D'Antonio N, Zhang Y, Rajagopalan A, Flietner E, Wilson K, Zhang X, Shinn P, Klumpp-Thomas C, McKnight C, Itkin Z, Chen L, Kazandijian D, Zhang J, Michalowski AM, Simmons JK, Keats J, Thomas CJ, Mock BA. Drug combinations identified by high-throughput screening promote cell cycle transition and upregulate Smad pathways in myeloma. Cancer Lett. 2023 Aug 1;568:216284. doi: 10.1016/j.canlet.2023.216284. Epub 2023 Jun 24. PMID: 37356470; PMCID: PMC10408729.
SEQUENCE No. (e.g., 1, 2, 3, etc.); […] (e.g., Cells, Incubation, Reagent, etc.); VALUE and DESCRIPTION.
1; Cells; 5 uL; white, solid bottom 1536-well Greiner assay plate.
2; Compounds; 23 nL; Kalypsis pin tool (Wako USA) equipped with a 1536-well pin head to transfer to the assay plates.
3; Incubation; 48 hours; 37C incubation.
4; Reagent;5uL; CellTiter Glo (Promega).
5; Detector; 425V; Luminescence; Viewlux PerkinElmer.
NOTES (numbers refer to Sequence numbers above)
1. The cell-based screening methods employed in this study were like those previously published. Briefly, the corresponding myeloma cell lines were screened in 1,536-well plates with 500 cells, 5-uL per well for inhibition of cell viability (assessed by measuring ATP levels with CellTiterGlo).
2. NCATS MIPE 4.0 library of approved and investigational drugs were added using the Kalypsis pin tool. Wells treated with DMSO only for 100% viability and media only wells for 0% viability were used as controls.
3. The assay plates were covered and incubated for 48 hours in a 37C, 5% CO2 incubator with controlled humidity.
4. After 48 hours, CellTilter-GloTM luminescent substrate mix (Promega) reagent was added to the assay plate and plates we incubated for 5 min at room temperature.
5. Signal was measured as median relative luminescence units on a ViewLux (PerkinElmer) multiplate reader.
[1] Heske CM, Davis MI, Baumgart JT, Wilson K, Gormally MV, Chen L, Zhang X, Ceribelli M, Duveau DY, Guha R, Ferrer M, Arnaldez FI, Ji J, Tran HL, Zhang Y, Mendoza A, Helman LJ, Thomas CJ. Matrix Screen Identifies Synergistic Combination of PARP Inhibitors and Nicotinamide Phosphoribosyltransferase (NAMPT) Inhibitors in Ewing Sarcoma. Clin Cancer Res. 2017 Dec 1;23(23):7301-7311. doi: 10.1158/1078-0432.CCR-17-1121. Epub 2017 Sep 12. PMID: 28899971; PMCID: PMC6636827.
Potency is the fitted concentration of half-maximal effect.

Q: For `CCCCCC[C@H]1C(=O)O[C@H](C)[C@H](NC(=O)c2cccc(NC=O)c2O)C(=O)O[C@@H](C)[C@@H]1OC(=O)CC(C)C`, which Potency is on record?
A: 0.105 µM (active)

Q: Which Potency does the source give for `CN(C)[C@@H]1C(=O)C(C(N)=O)=C(O)[C@@]2(O)C(=O)C3=C(O)c4c(O)cccc4[C@@](C)(O)[C@H]3[C@H](O)[C@@H]12` here?
A: 7.43 µM (active)

Q: Which Potency does the source give for `Cc1c(C(=O)c2cccc3ccccc23)c2cccc3c2n1[C@H](CN1CCOCC1)CO3` here?
A: 16.6 µM (active)

Q: For `O=c1cccc2n1CC1CNC[C@H]2C1`, which Potency is on record?
A: inactive

Q: For `CC(C)N(CCNC(=O)CN1CCCC1=O)C(C)C`, which Potency is on record?
A: inactive

Q: For `Oc1ccc2c3c1O[C@H]1c4[nH]c5c(c4C[C@@]4(O)[C@@H](C2)N(CC2CC2)CC[C@]314)C[C@@]1(O)[C@H]2Cc3ccc(O)c4c3[C@@]1(CCN2CC1CC1)[C@H]5O4`, which Potency is on record?
A: inactive

Q: With `C1=C2CCCN[C@H]2[C@@H]2C[C@H]1[C@@H]1CCCCN1C2` as the compound, how does the Potency read?
A: inactive

Q: For `C[C@]12CC[C@H](O)CC1=CC[C@H]1[C@H]3CCC(=O)[C@@]3(C)CC[C@@H]12`, which Potency is on record?
A: 14.8 µM (active)

Q: Which Potency does the source give for `CCCC[N+]1(C)[C@H]2CC(OC(=O)[C@H](CO)c3ccccc3)C[C@H]1[C@H]1O[C@H]12` (stereo not given in full) here?
A: inactive

Q: Which Potency does the source give for `C[C@@H]1CC[C@@]2(OC1)O[C@H]1C[C@H]3[C@@H]4CC=C5C[C@@H](O[C@@H]6O[C@H](CO)[C@@H](O[C@@H]7O[C@@H](C)[C@H](O)[C@@H](O)[C@@H]7O)[C@H](O)[C@@H]6O[C@@H]6O[C@@H](C)[C@H](O)[C@@H](O)[C@@H]6O)CC[C@]5(C)[C@@H]4CC[C@]3(C)[C@@H]1[C@H]2C` here?
A: 2.96 µM (active)

Q: For `C[C@@H]1O[C@@H](O[C@@H]2C=C3CC[C@@H]4[C@@H](CC[C@]5(C)[C@H](c6ccc(=O)oc6)CC[C@@]45O)[C@@]3(C)CC2)[C@H](O)[C@H](O)[C@H]1O`, which Potency is on record?
A: 0.0296 µM (active)

Q: For `Cc1[nH]nc2ccc(-c3cncc(OC[C@@H](N)Cc4c[nH]c5ccccc45)c3)cc12`, which Potency is on record?
A: 0.132 µM (active)

Q: For `C[C@H]1CCCC=CC2C[C@H](O)C[C@@H]2[C@H](O)C=CC(=O)O1` (stereo not given in full), which Potency is on record?
A: inactive

Q: With `CN1[C@H]2CC(O)C[C@H]1[C@H]1O[C@H]12` (stereo not given in full) as the compound, how does the Potency read?
A: 14.8 µM (active)

Q: With `O=c1[nH]c2ccc(Cl)cc2c(N[C@@H]2CN3CCC2CC3)c1-c1nc2ccccc2[nH]1` as the compound, how does the Potency read?
A: 0.235 µM (active)

Q: Which Potency does the source give for `CC[C@@]1(O)C(=O)OCc2c1cc1n(c2=O)Cc2cc3ccccc3nc2-1` here?
A: 0.235 µM (active)

Q: With `CC(C)(C)c1cc(C=C(C#N)C#N)cc(Br)c1O` as the compound, how does the Potency read?
A: 14.8 µM (active)

Q: With `CC=C(C)C(=O)O[C@H]1C(C)=C2[C@@H]3OC(=O)[C@@](C)(O)[C@@]3(O)[C@@H](OC(=O)CCC)C[C@](C)(OC(C)=O)[C@@H]2[C@@H]1OC(=O)CCCCCCC` as the compound, how does the Potency read?
A: 0.332 µM (active)

Q: For `CC1=C(O)C(=O)C=C2C1=CC=C1[C@@]2(C)CC[C@@]2(C)[C@@H]3C[C@](C)(C(=O)O)CC[C@]3(C)CC[C@]12C`, which Potency is on record?
A: 0.743 µM (active)

Q: For `CC(C)(O)C=CC(=O)[C@](C)(O)[C@H]1[C@H](O)C[C@]2(C)[C@@H]3CC=C4[C@@H](C=C(O)C(=O)C4(C)C)[C@]3(C)C(=O)C[C@@]12C`, which Potency is on record?
A: 0.0418 µM (active)

Q: Which Potency does the source give for `CC(C)[C@]12O[C@@H]1[C@@H]1O[C@]13[C@]1(O[C@H]1C[C@@H]1C4=C(CC[C@@]13C)C(=O)OC4)[C@H]2O` here?
A: inactive

Q: With `CN1CCN(c2ccc([N+](=O)[O-])c3no[n+]([O-])c23)CC1` as the compound, how does the Potency read?
A: 14.8 µM (active)

Q: With `C#CC1(O)CCC2C3CCC4=CC(=O)CCC4(C)C3CCC21C` (stereo not given) as the compound, how does the Potency read?
A: inactive

Q: For `CC(=O)Nc1ccc(OC[C@](C)(O)C(=O)Nc2ccc([N+](=O)[O-])c(C(F)(F)F)c2)cc1`, which Potency is on record?
A: inactive

Q: For `COc1cc2cc(c1Cl)N(C)C(=O)C[C@H](OC(=O)C(C)C)[C@]1(C)O[C@H]1[C@H](C)[C@@H]1C[C@@](O)(NC(=O)O1)[C@H](OC)C=CC=C(C)C2`, which Potency is on record?
A: inactive

Q: Which Potency does the source give for `C=CCON=C(C[C@H]1O[C@@H]2O[C@]3(C)CC[C@@H]4[C@H](C)CC[C@@H]([C@H]1C)[C@@]24OO3)[C@H]1O[C@@H]2O[C@]3(C)CC[C@H]4[C@H](C)CC[C@@H]([C@@H]1C)[C@@]24OO3` here?
A: 0.418 µM (active)

Q: For `O=c1[nH]c2ccccc2n1C1CCN(Cc2ccc(-c3[nH]c4cc5ncnc5cc4nc3-c3ccccc3)cc2)CC1`, which Potency is on record?
A: inactive

Q: With `CCC(=O)OC1CCC2C3CCC4=CC(=O)CC[C@@]4(C)C3CC[C@]12C` (stereo not given in full) as the compound, how does the Potency read?
A: inactive

Q: Which Potency does the source give for `c1ccc(CCCN2CCN(CCOC(c3ccccc3)c3ccccc3)CC2)cc1` here?
A: 16.6 µM (active)

Q: With `CC[C@@H](C(N)=O)N1CCCC1=O` as the compound, how does the Potency read?
A: inactive

Q: With `N#C[C@H](O[C@@H]1O[C@H](CO[C@@H]2O[C@H](CO)[C@H](O)[C@H](O)[C@H]2O)[C@H](O)[C@H](O)[C@H]1O)c1ccccc1` as the compound, how does the Potency read?
A: 23.5 µM (active)

Q: For `CC(C)(O)C(=O)Nc1ccc([N+](=O)[O-])c(C(F)(F)F)c1`, which Potency is on record?
A: 20.9 µM (active)

Q: Which Potency does the source give for `CC(C)N[C@@H]1CCn2c(=O)[nH]c3cccc(c32)[C@@H]1O` here?
A: 13.2 µM (active)

Q: With `COc1ccc(C(=O)c2c(C)n(CCN3CCOCC3)c3cc(I)ccc23)cc1` as the compound, how does the Potency read?
A: inactive

Q: Which Potency does the source give for `CCOC(=O)c1cncn1[C@H](C)c1ccccc1` here?
A: inactive

Q: With `Clc1ccccc1C(c1ccccc1)(c1ccccc1)n1cccn1` as the compound, how does the Potency read?
A: inactive

Q: With `C[C@H]([C@H](O)CCC(C)(C)O)[C@H]1CC[C@@]2(O)C3=CC(=O)[C@@H]4C[C@@H](O)[C@@H](O)C[C@]4(C)[C@@H]3CC[C@]12C` as the compound, how does the Potency read?
A: inactive

Q: With `O=S(=O)(CC1CS1)c1ccc(Oc2ccccc2)cc1` (stereo not given) as the compound, how does the Potency read?
A: 14.8 µM (active)

Q: With `NC1CC1c1ccccc1` (stereo not given) as the compound, how does the Potency read?
A: inactive

Q: Which Potency does the source give for `CC(=Cc1csc(C)n1)[C@@H]1C[C@H]2O[C@]2(C)CCC[C@H](C)[C@@H](O)[C@@H](C)C(=O)C(C)(C)[C@@H](O)CC(=O)O1` here?
A: inactive
